In PubChem BioAssay (EPA / NIEHS):
Where “and” joins values, the source holds several entries; their conditions need not be identical. Equal entries are not always repeated. Calls of active or inactive are those of the source. How the source made its calls: active means hit-call score of the fitted dose curve at least 0.9, where 1 is the maximum; inactive means score below 0.9.

Read-out: Monokine induced gamma interferon (MIG), CXCL9 (gene 4283)
Test: BSK_BE3C_MIG: BioMAP Diversity Plus: BE3C Assay for Monokine induced gamma interferon (MIG) Biomarker Activity (AID 2283035)
Details: primary human bronchial epithelial cells; actives raise or lower the signal
Protocol: BSK_BE3C is a cell-based, multiplexed-readout assay that uses bronchial epithelial cell, a human lung primary cell, with measurements taken at 24 hours after chemical dosing in a 96-well plate.BSK_BE3C_MIG is an assay component measured in the BSK_BE3C assay. It measures MIG antibody related to regulation of gene expression using ELISA technology.Data from the assay component BSK_BE3C_MIG was analyzed into 1 assay endpoint. This assay endpoint, BSK_BE3C_MIG, was analyzed with bidirectional fitting relative to DMSO as the negative control and baseline of activity. Using a type of binding reporter, gain or loss-of-signal activity can be used to understand changes in the signaling as they relate to the gene CXCL9. Furthermore, this assay endpoint can be referred to as a primary readout, because this assay has produced multiple assay endpoints where this one serves a signaling function. To generalize the intended target to other relatable targets, this assay endpoint is annotated to the cytokine intended target family, where the subfamily is chemotactic factor.
The levels of cell surface (or secreted, indicated by the prefix "s") biomarker endpoints were measured by ELISA. Overt cytotoxicity to cells in confluent adherent cultures (all systems other than the BT system) was assessed by measuring total protein levels using sulforhodamine B (SRB) staining in parallel cultures at the time of biomarker measurements, indicated as SRB endpoints. For proliferation assays for adherent cell types, individual cell types are cultured at sub-confluence and relative cell numbers quantified by SRB staining at time points optimized for each system (48 h: 3C and CASM3C systems; 72 h: BT and HDF3CGF systems; 96 h: SAg system). SRB was performed by staining cells with 0.1% SRB after fixation with 10% TCA and reading wells at 560 nm.Viability and proliferation of PBMC (T cells) was quantified by Alamar Blue reduction for the SAg and BT systems. For PBMC viability (referred to as PBMC Cytotoxicity within the assay endpoint names), cells were plated (75,000/well in a 96-well plate) and then chemical samples added for 1 h before addition of activators, SEB and TSST-1 (20 ng/mL final concentration each). Cells were incubated for 90 h. Then, Alamar Blue (20 uL/well) (Invitrogen, Cat DAL1100) was added for 6 h, and the plates were read with a fluorescence microplate reader at 546/580 nm (excitation/emission). For PBMC proliferation, cells were plated and activated as above but incubated for only 16 h prior to addition of Alamar Blue. Plates were read after 6 h.

| SMILES | outcome | AC50 |
| --- | --- | --- |
| NC(O)(C(F)(F)F)C(F)(F)F | inactive |  |
| CN(C(=O)C(F)(F)C(F)(F)C(F)(F)F)[Si](C)(C)C | inactive |  |
| CCN=C1C=CC(=C(c2ccc(N(CC)CC)cc2)c2ccc(N(CC)CC)cc2)c2ccccc21 |  | 2.48 µM (active) and 2.92 µM (active) |
| Cc1ccc(S(=O)(=O)C(I)I)cc1 |  | 11 µM (active) |
| O=S(=O)(OCC(F)(F)F)C(F)(F)C(F)(F)C(F)(F)C(F)(F)F | inactive |  |
| C=CC(=O)OCC(F)(F)C(F)(F)C(F)(F)COC(=O)C=C |  | 51.8 µM (active) and 49.1 µM (active) |
| CNS(=O)(=O)C(F)(F)C(F)(F)C(F)(F)C(F)(F)C(F)(F)C(F)(F)C(F)(F)C(F)(F)F | inactive |  |
| CCOC(=O)CC(=O)C(F)(F)C(F)(F)F | inactive |  |
| O=C(Cl)C(F)(F)C(F)(F)C(F)(F)C(F)(F)C(F)(F)C(F)(F)C(F)(F)F | inactive |  |
| O=S(=O)(O)CCC(F)(F)C(F)(F)C(F)(F)C(F)(F)F | inactive |  |
| CO[Si](C)(CCC(F)(F)C(F)(F)C(F)(F)C(F)(F)C(F)(F)C(F)(F)F)OC | inactive |  |
| O=C(Cl)C(F)(F)C(F)(F)C(F)(F)C(F)(F)C(F)(F)C(F)(F)F | inactive |  |
| Cc1cc(O)c(C(C)(C)C)cc1C(C)(C)C |  | 11 µM (active) |
| Cc1cnccn1 | inactive |  |
| CCN(CC)c1ccc(N=Nc2ccccc2)cc1 | inactive |  |
| O=S(=O)(O)CCC(F)(F)C(F)(F)C(F)(F)C(F)(F)C(F)(F)C(F)(F)C(F)(F)C(F)(F)F | inactive |  |
| OCCCCC(F)(F)C(F)(F)C(F)(F)C(F)(F)F | inactive |  |
| FC(F)(F)C(F)(F)C(F)(F)C(F)(F)C(F)(F)C(F)(F)CC[Si](Cl)(Cl)Cl | inactive |  |
| O=C(F)C1(F)C(F)(F)C(F)(F)C(F)(F)C(F)(F)C1(F)F | inactive |  |
| O=C(O)C(F)(F)C(F)(F)C(F)(F)OC(F)(F)F | inactive |  |

| SMILES | outcome | AC50 |
| --- | --- | --- |
| CCOC(C=C(C)CCC=C(C)C)OCC | inactive |  |
| NC(=O)C(F)(F)C(F)(F)C(F)(F)C(F)(F)C(F)(F)C(F)(F)C(F)(F)F | inactive |  |
| O=C1C=CC(=O)N1c1ccc(Cc2ccc(N3C(=O)C=CC3=O)cc2)cc1 |  | 6.3 µM (active) |
| O=C(c1ccccc1)c1ccc(O)cc1O | inactive |  |
| O=C(O)CCC(F)(F)C(F)(F)C(F)(F)F | inactive |  |
| NCC(F)(F)C(F)(F)C(F)(F)C(F)(F)C(F)(F)C(F)(F)C(F)(F)C(F)(F)F | inactive |  |
| FC(F)(F)C(F)(F)C(F)(F)CC1CO1 (stereo not given) | inactive |  |
| OCC(F)(F)C(F)(F)C(F)(F)CO | inactive |  |
| O=C=NCc1cccc(CN=C=O)c1 | inactive |  |
| OC(O)C(F)(F)C(F)(F)F | inactive |  |
| O=C(O)C(F)(F)C(F)(F)C(F)(F)C(=O)O | inactive |  |
| NCC(F)(F)C(F)(F)C(F)(F)C(F)(F)C(F)(F)C(F)(F)F | inactive |  |
| Cc1cc(C)c(O)c(C(C)(C)C)c1 |  | 36 µM (active) |
| OCC(O)CC(F)(F)C(F)(F)C(F)(F)C(F)(F)F (stereo not given) | inactive |  |
| CCN(CC)c1ccc2c(c1)Oc1cc(N(CC)CC)ccc1C21OC(=O)c2ccccc21 | inactive |  |
| O=C(O)C(F)(F)C(F)(F)C(F)(F)OC(F)(C(F)(F)F)C(F)(F)F | inactive |  |
| OCC(O)CC(F)(F)C(F)(F)C(F)(F)C(F)(F)C(F)(F)C(F)(F)C(F)(F)C(F)(F)F (stereo not given) | inactive |  |
| O=C1c2c(O)ccc(Nc3ccc(CCO)cc3)c2C(=O)c2c([N+](=O)[O-])ccc(O)c21 |  | 20 µM (active) |
| C=C(C)C(=O)OCC(F)(F)C(F)(F)C(F)(F)C(F)F | inactive |  |
| C=CC(=O)OCCC(F)(F)C(F)(F)C(F)(F)C(F)(F)F | inactive |  |
